Bioassay records (PubChem BioAssay)
This is a sample that favours compounds with a hit; in the whole collection about 1.2% have one here.
DSG3 Ab inh: blocks pemphigus antibody binding to human desmoglein-3 | DSG3-coupled beads, scFv-anti-DSG3-GFP binding, flow cytometry; active compounds read low | 0.48% of 310,000 active | binding (percent of control), % at 10 µM;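 active means binding more than 3 SD below its plate's average and above zero; inconclusive means below that plate limit but binding exactly zero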;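 further: hits lower antibody fragment binding to DSG3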
LAP4 TOR yeast: modulators of TOR pathway LAP4-GFP in S. cerevisiae. GFP response vs DMSO, % at 10 µM. S. cerevisiae LAP4-GFP multiplex, flow cytometry GFP, 3 h; median GFP as percent of DMSO wells. 0.34% of 320,000 active;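 active means GFP response vs DMSO above a set limit, about the screen mean plus 3 SD, cut at about 150% in these data; inconclusive means under 70 cell events counted for the yeast strain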
MEP2 TOR yeast: modulators of TOR pathway MEP2-GFP in S. cerevisiae | GFP response vs DMSO, % at 10 µM | AID 2016 | 0.51% of 330,000 active | S. cerevisiae MEP2-GFP strain, flow cytometry GFP, 3 h; 100% = DMSO control level;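 active means GFP response versus DMSO above a set limit, roughly screen mean plus 3 SD, cut at about 180% in these data; inconclusive means fewer than 70 cells counted for a yeast strain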;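 further: median GFP fluorescence of the barcode-gated MEP2-GFP cells per well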
RPL19A TOR yeast: modulators of TOR pathway RPL19A-GFP in S. cerevisiae; S. cerevisiae RPL19A-GFP strain, flow cytometry, 3 h; active compounds read low; percent response vs DMSO, % at 10 µM; 0.3% of 330,000 active; AID 2025;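 active means percent response vs DMSO below 50%; inconclusive means fewer than 70 events counted for the yeast strain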;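 further: median channel GFP fluorescence of the barcoded RPL19A-GFP strain; ratio of sample median GFP to plate DMSO average so 100% = DMSO; lower means less RPL19A-GFP as with rapamycin TOR inhibition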
CIT2 TOR yeast: modulators of TOR pathway CIT2-GFP in S. cerevisiae. S. cerevisiae CIT2-GFP strain, flow cytometry, 3 h; 100 means same as DMSO wells. GFP response vs DMSO, % at 10 µM. 0.065% of 320,000 active;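 active means GFP response relative to DMSO above a set limit, near the screen mean plus 3 SD, cut at about 150% in these data; inconclusive means Fewer than 70 cells measured for a yeast strain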;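 further: ratio of well median GFP fluorescence to mean of DMSO wells on the plate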
AGP1 TOR yeast: alters AGP1-GFP fluorescence in TOR pathway yeast screen; S. cerevisiae AGP1-GFP multiplex flow cytometry, 3 h; GFP as percent of DMSO wells; GFP response vs DMSO, % at 10 µM; 0.02% of 320,000 active;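 active means GFP response relative to DMSO above a set limit, near screen average plus 3 SD, cut at about 150% in these data; inconclusive means fewer than 70 cells counted for the yeast strain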;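 further: median GFP channel fluorescence of the gated AGP1 strain per well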
Starred values were filed as active, the others as inactive; ? = inconclusive; . = not tested or not shown; [ ] = dose if it differs, or a comment.

SMILES	DSG3 Ab inh	LAP4 TOR yeast	MEP2 TOR yeast	RPL19A TOR yeast	CIT2 TOR yeast	AGP1 TOR yeast
CC(C)(C)c1ccc(C(=O)Nc2cccc(-n3cnnn3)c2)cc1	101	106	107	106	101	113
Cc1cc(C)c(NC(=S)NC(=O)c2ccc(-c3ccccc3)cc2)c(C)c1	41*	91	93	89	90	94
Cc1cc(C)c(S(=O)(=O)N2CCN(C(=O)C(C)Cn3nc(C)nc3C)CC2)c(C)c1 (configuration not stated)	112	100	107	105	102	102
CS/C(=N\S(=O)(=O)c1ccccc1)c1ccccc1	99	99	92	99	92	102
COc1cc(/C=C/C(=O)OCC(=O)NCC(=O)Nc2cccc(C)c2C)ccc1OC(F)F	?	109	99	103	103	101
Cc1ccc(S(=O)(=O)CCC(=O)c2ccc(F)cc2)cc1	102	112	109	94	164*	123
Cc1ccc(-c2nn3c(C)nnc3s2)cc1NC(=O)C(C)C	82*	102	100	97	98	100
Cc1ccc(CCN2CC(C(=O)NCCCN3CCCCCC3)CC2=O)cc1 (configuration not stated)	114	103	184*[may fluoresce violet]	61	?	.
Cc1ccc(NS(=O)(=O)c2ccc(-n3cccn3)cc2)cc1F	103	76	146	14*[may fluoresce violet]	?	?
Cc1ccc(S(=O)(=O)N2CCOC2CNC(=O)C(=O)NCc2ccc3c(c2)OCO3)cc1 (configuration not stated)	99	102	113	104	105	99
COC(=O)c1cc(CNC(=O)Cc2ccsc2)ccc1OC	.	97	298*[may fluoresce violet]	59	?	84
CN=C(C[N+](=O)[O-])NCCSCc1ccc(CN(C)C)o1	118	101	105	108	107	107
Cn1cc(CN2CCC(C(=O)N3CCCCC3)CC2)c(-c2ccccc2F)n1	32*	95	99	99	98	99
O=C(NC(=S)Nc1ccc2oc(-c3cccnc3)nc2c1)c1cccc(Cl)c1	108	87	226*[may fluoresce violet]	52	?	.
Oc1ccc(N=Nc2ccc3c(c2)OCCO3)c2cccnc12	97	128	116	95	117	113
O=C(COc1ccc(Cl)cc1)N1CCN(C(=O)c2ccccc2F)CC1	.	96	112	98	92	54
O=C(O)C1(Nc2ccc(Cl)cc2)CCCC1	91	.	.	.	.	.
CN1CCc2nc3sc(C(=O)C45CC6CC(CC(C6)C4)C5)c(N)c3cc2C1	111	120	257*[may fluoresce violet]	73	?	25
CC(C)OC(=O)CSc1nc2c(cc1C#N)CCCCC2	87*	90	102	96	95	99
Cc1cc(C)c(C(=O)Cn2cnc3cc([N+](=O)[O-])ccc3c2=O)cc1C	96	90	196*	105	87	27
Cc1ccc2nc3c(cc(C(=O)NCCN4CCOCC4)c(=N)n3CCCN3CCOCC3)c(=O)n2c1	96	89	119	92	102	78
O=C(N/N=C/c1ccc(O)cc1)NC12CC3CC(CC(C3)C1)C2	119	61	351*[may fluoresce violet]	39*[may fluoresce violet]	?	?
COc1cc(/C=C/C(=O)O)ccc1O	99	90	96	89	92	89
O=C(NCC(=O)N1CCN(S(=O)(=O)/C=C/c2ccccc2)CC1)c1ccc(Cl)cc1	73*	98	96	93	96	95
COc1ccccc1CNC(=O)CS(=O)Cc1nc(-c2ccc(OC)c(OC)c2)oc1C (configuration not stated)	100	78	103	44*	92	26
SMILES	DSG3 Ab inh	LAP4 TOR yeast	MEP2 TOR yeast	RPL19A TOR yeast	CIT2 TOR yeast	AGP1 TOR yeast
c1ccc(Nc2nc(-c3ccncc3)nc3ccccc23)cc1	122	95	79	102	99	94
O=C1C(Cl)=C(N2CCCCCC2)C(=O)N1c1ccccc1Cl	95	91	104	104	96	95
c1ccc(C(c2nnnn2Cc2cccs2)N2CCN(C3CCCC3)CC2)cc1 (configuration not stated)	107	93	231*[may fluoresce violet]	33*[may fluoresce violet]	?	?
CCOc1ccccc1N1CN(C2CCCCC2)CNC1=S	102	110	100	93	86	101
CC1CC(=O)Nc2ccccc2N1C(=O)CSc1nnnn1C (configuration not stated)	100	90	100	94	100	92
CNC(=O)/C(C#N)=C/c1ccc(OCCOc2ccccc2)cc1	124	104	104	101	98	95
Cc1ccccc1C(=O)NNC(=S)NC(=O)c1cccs1	79*	125	100	96	87	135
Cc1ccc(/C=C/C(=O)OCC(=O)N(CC(C)C)c2c(N)n(Cc3ccccc3)c(=O)[nH]c2=O)o1	92*	97	98	97	98	99
Cc1ccc2ccc(C(Nc3ccccn3)c3ccccc3)c(O)c2n1 (configuration not stated)	91	108	93	90	89	96
Cc1nc(Oc2ccccc2)c2oc3ccccc3c2n1	100	112	430*[may fluoresce violet]	57	?	?
COc1ccc(OCCSc2nnc(C(C)NC(=O)c3ccccc3F)n2C)cc1 (configuration not stated)	115	109	109	97	103	104
CCCCC[C@H](O)/C=C/[C@@H]1[C@@H](CCCCCCC(=O)O)[C@@H](O)C[C@H]1O	116	175*	150	81	101	109
CCN(CC)S(=O)(=O)c1ccc(N/N=C/c2cc(OC)c(OC)cc2OC)nc1	63*	88	201*[may fluoresce violet]	68	?	22
O=C(O)c1cocc1C(=O)O	109	.	.	.	.	.
CC(=O)C1=C(O)C(=O)N(CCO)C1c1ccccc1 (configuration not stated)	97	104	106	111	110	108
O=[N+]([O-])c1ccc(Cl)cc1C=NNc1ccccn1	96	.	.	.	.	.
CC1=CCC(C(=O)O)(C(=O)N/N=C/c2cccs2)C(c2ccc([N+](=O)[O-])cc2)C1 (configuration not stated)	33*	93	92	94	90	96
Cc1cc(C)c(C(=O)N2CCCC(Nc3ccc(C)c(C)c3)C2)o1 (configuration not stated)	102	97	97	95	95	97
CCN(CC)S(=O)(=O)c1ccc(N/N=C/c2ccc(OC)c(OC)c2OC)nc1	99	88	100	99	98	98
O=C(CSc1ncccn1)NC(=O)c1ccccc1	114	106	105	101	115	114
